# PK Bst – modulators of Bacillus stearothermophilus pyruvate kinase. Potency, µM. purified pyruvate kinase, luminescence ATP production; ribose 5-phosphate activator present at AC10. AID 361. 51,000 tested, 1.2% active; in the data active means potency below about 11 µM; inconclusive means mostly about 12 µM to 25 µM;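 the screen sought inhibitors and activators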;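 further: scaled between full activation by ribose 5 phosphate and full inhibition by luteolin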
# UbGFP stabilizer – ubiquitin-GFP accumulation via proteasome inhibition. Ubiquitin-GFP reporter cells, proteasome inhibition, GFP fluorescence; response scale: untreated = 0%, 10 µM MG-132 = 100%. Potency, µM (highest dose often 45.9 µM), without a hit: at the top dose activation (GFP accumulation), usual class: activators. 67,000 tested, under 10 active; active means well fitted activation curve with a large enough effect, not every such curve was filed as active; inconclusive means small, poorly fitted or top-dose-only effect, or another doubt; inactive means no such curve, though single readings can be large or run the other way
#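 Proteasome blockade was scored as a rise in GFP-expressing U2OS cells carrying a ubiquitin(G76V)-GFP construct, imaged after 4 hr compound treatment at 37 °C across a 46 uM–2.9 nM series.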
# HEK293 cAMP cs – counter-screen for TSHR agonists: cAMP increase in parental HEK293; parental HEK293 CNG cAMP sensor, membrane potential fluorescence; Potency, µM (doses to about 57.1 µM), for the others: at the highest dose activation, actives largely listed as activators; 73,000 tested, 2.5% active; further: % of control where 0% means no effect; nearly all actives have a fitted effect of over 55% in size
#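 Counterscreen for endogenous-receptor signalling: CNG-channel HEK 293 cells report cAMP rise by membrane depolarization. After 60 min dye equilibration with 100 uM RO 20-1724, compounds incubated 30 min before bottom-read fluorescence at 590 nm.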
# TSHR agonist – activates the human thyroid stimulating hormone receptor; HEK293-CNG-TSHR cells (CNG channel as cAMP sensor), membrane potential dye, cAMP; 73,000 tested, 0.48% active; AID 926; Potency, µM (doses to about 57.1 µM), for the others: at the highest dose activation, actives largely listed as activators; active means well fitted activation curve with a large enough effect in the main read-out, with a control signal flat, not every such curve was filed as active; inconclusive means small, poorly fitted or top-dose-only effect, or a change in a side signal; inactive means no such curve, though single readings can be large or run the other way; % of control where 0% means no effect;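 further: the control signal comes from parental cells without the receptor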
#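 HEK 293 cells stably expressing TSHR and a modified CNG channel, with CNG-only parental cells as counterscreen, were preloaded 60 min at room temperature with membrane potential dye containing 100 uM RO 20-1724. Compound exposure was 30 min, and depolarization was read as fluorescence at 590 nm.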
# GBA mod – human lysosomal glucosylceramidase modulation; AID 360; 48,000 tested, 1.1% active; Potency, µM; purified enzyme, resorufin glucoside fluorescence (screen aimed at inhibitors), 20 min; in the data active means potency below about 15 µM; inconclusive means mostly about 16 µM to 33 µM;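 further: the screen sought inhibitors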
# Target sequence (P04062 whole entry, looked up): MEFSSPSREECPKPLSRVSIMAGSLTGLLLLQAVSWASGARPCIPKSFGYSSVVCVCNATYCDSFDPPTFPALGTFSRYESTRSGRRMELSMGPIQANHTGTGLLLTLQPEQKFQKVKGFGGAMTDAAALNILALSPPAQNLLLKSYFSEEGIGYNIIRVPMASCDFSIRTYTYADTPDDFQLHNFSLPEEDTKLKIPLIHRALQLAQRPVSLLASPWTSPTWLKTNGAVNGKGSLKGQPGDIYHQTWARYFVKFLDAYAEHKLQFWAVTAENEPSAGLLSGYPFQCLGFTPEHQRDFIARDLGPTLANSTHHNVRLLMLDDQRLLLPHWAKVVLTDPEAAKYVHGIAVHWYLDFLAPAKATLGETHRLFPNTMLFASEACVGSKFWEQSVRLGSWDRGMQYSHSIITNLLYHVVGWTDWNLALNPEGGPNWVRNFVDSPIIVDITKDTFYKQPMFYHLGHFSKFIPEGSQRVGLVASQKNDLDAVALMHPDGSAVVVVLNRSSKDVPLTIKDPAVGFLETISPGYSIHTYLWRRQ
#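 Normal human glucocerebrosidase (0.2 nM final) was assayed with resorufin β-D-glucopyranoside (30 uM final) in 50mM citric acid/KH2PO4, 10mM sodium taurocholate, 0.01% tween-20, pH 5.9. Compounds were titrated; fluorescence (Ex 548, Em 600) read after 20 min at RT.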
# USP2a inh – inhibitors of human ubiquitin-specific protease USP2a; O75604; USP2a enzymatic assay, qHTS inhibition; Potency, µM (doses to about 38.3 µM), for the others: top-dose activity change, negative = inhibition, usual class: inhibitors; 60,000 tested, 0.1% active; further: nearly all actives have a fitted effect of over 60% in size
#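 Inhibition is measured in a cell-free coupled assay with 20 nM USP2 core, 20 nM Ub-PLA2 and 20 uM NBD C6-HPC, 2.5 h incubation. Activity normalized to NEM control.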
# * hit, by the source's call; i = inactive; ? = inconclusive; . = no result given; ! = not confirmed by another sample; [ ] = remark or other dose. An excerpt weighted towards active compounds, which were near 4.1% of everything screened. Unless noted, the call rests on the fitted dose curve; in most records, active means well fitted curve in the direction sought with a large enough effect; inconclusive means small, poorly fitted or top-dose-only effect, or another doubt; inactive means no such curve, though single readings can be large; an effect the other way counts as inactive or inconclusive. Potency means the concentration at half of the fitted maximal effect.
SMILES,PK Bst,UbGFP stabilizer,HEK293 cAMP cs,TSHR agonist,GBA mod,USP2a inh
CCOc1ccc(-c2nnc(N)o2)cc1,.,0%,-3%,-1%,>77,-2%
COC(=O)c1c(NC(=O)c2ccco2)sc(C(=O)Nc2ccc(F)cc2)c1C,>57,-3%,25µM*,?,>77,.
BrC(Br)C(Br)Br,.,.,-11%,?,.,.
Cc1ccc2nc(Nc3ccc4[nH]c(=O)[nH]c4c3)c(-n3nc(C)cc3C)nc2c1,7.5*,-3%,-28%,-32%,>77,?
CCC(c1nnnn1CCc1ccccc1)N(Cc1ccco1)Cc1cc2c(C)ccc(C)c2[nH]c1=O (centres undefined),>57,2%,?,?,>77,.
O=C1C2ON(c3ccccc3)C(c3ccccn3)C2C(=O)N1c1ccc(Br)cc1 (centres undefined),.,0%,?,?,.,8%
NCCCCCc1nnc(SCC(=O)Nc2cccc(Cl)c2)o1,>57,1%,4%,16µM*,>77,2%
CCOC(=O)c1ccc(-n2c(=S)sc3c(=O)[nH]c(C)nc32)cc1,>57,-7%,5%,3%,6.8*,-4%
O=C(c1ccc2c(c1)OCCO2)C1CCN(S(=O)(=O)c2ccc(F)cc2)CC1,10*,3%,17%,13%,>77,17%
Cc1ccc(S(=O)(=O)Nc2cc(C(=O)NCCN3CCCC3)ccc2N2CCCCC2)cc1,?,4%,10%,12%,10*,37%
CSc1nc(NCc2ccco2)c2c3c(sc2n1)CN(C)CC3,>57,-2%,25µM*,?,>77,4%
CCCCSCc1nc2nc(Cl)c(Cl)nc2[nH]1,.,-3%[9.17 µM],?,?,.,.
CC[C@H](CN(C)C)C(=O)c1ccco1,.,2%[9.17 µM],3%[11.4 µM],-3%[11.4 µM],.,.
N#C/C(=C\Nc1ccccn1)C(=O)c1ccco1,.,1%[9.17 µM],1%[11.4 µM],0%[11.4 µM],.,.
CCOC(=O)CSc1nc2ccccc2c(=O)n1Cc1ccco1,>57,0%,?,?,>77,-2%
CCCC(OC(=O)CN1C(=O)COc2ccccc21)C(=O)NC1CCCC1 (centres undefined),>57,5%,0.79µM*,?,>77,4%
CCCN1Cc2cccc(C(=O)Nc3cc(OC)cc(OC)c3)c2C1=O,>57,-3%,?,?,.,29%
Cc1ccc(C(=O)CSc2nnc(-c3ccco3)n2Cc2ccccc2)cc1,>57,-3%,13µM*,?,>77,-20%
CC(C)(C)c1ccc(C(=O)Nc2cnccn2)cc1,5.6*,8%,2%,6%,>77,2%
CC(=O)N1CCC2(CCCN(c3cccc(-c4ccccc4)c3)C2)CC1,.,-2%,?,?,.,152%
COc1ncc2nc(CCc3ccccc3)c(=O)n(C)c2n1,.,-1%,?,?,.,-5%
CCCCNc1nc(C)nc2c1nc(-c1ccccc1)n2CCCN(C)C,.,-1%,28%,22%,.,.
CCOC(=O)c1oc2ccccc2c1CSc1nnnn1-c1ccccc1,>57,-2%,16µM*,?,>77,0%
Cc1cccc(OCCSc2cc(C)nc(N)n2)c1,.,17%,32µM*,?,.,14%
COc1ccc(S(=O)(=O)N2CCCCC2)cc1C(C)C,>57,-2%,32µM*,?,>77,-12%
SMILES,PK Bst,UbGFP stabilizer,HEK293 cAMP cs,TSHR agonist,GBA mod,USP2a inh
CCC(=O)N1CCN(c2ccccc2NC(=O)c2cccc(C)c2)CC1,>57,-3%,?,?,>77,1%
CCn1c(SCC(=O)c2ccc(Cl)cc2)nnc1-c1ccoc1C,>57,-3%,25µM*,?,>77,13%
COc1cc(C=O)c([N+](=O)[O-])cc1OC,.,.,-6%,2%,.,.
CCCCOc1ccc(-c2nnc(-c3ccncc3)o2)cc1,5.6*,-1%,?,?,>77,-2%
O=C(O)C1CCN(c2nc(-c3ccccc3)nc3c2oc2ccccc23)CC1,7.4*,.,-20%,10%,i,6%
Nc1cc(C(=O)O)c(O)c(S(=O)(=O)O)c1,.,.,11%,3%,.,.
Cc1ccc(C)c(N2CCN(C(=O)CCCn3c(=S)[nH]c4cc5c(cc4c3=O)OCO5)CC2)c1,>57,2%,?,?,15*,32%
Cc1ccc(C(C(=O)NC2CCCC2)N(Cc2ccc(F)cc2)C(=O)c2csnn2)o1 (centres undefined),>57,-2%,16µM*,?,>77,-4%
CC1Cc2ccccc2N1C(=O)C1CCCN(S(=O)(=O)c2cccc3cccnc23)C1 (centres undefined),.,-9%,3%,12%,.,.
COc1ccccc1-c1cc(C(=O)NCc2ccc(Cl)cc2)no1,>57,-11%,10%,-1%[11.4 µM],>77,-19%
Cc1nc(SCC(=O)Nc2ccccc2)c2oc3ccccc3c2n1,>57,-2%,27%,16µM*,>77,7%
CC12CCC3c4ccc(OCc5ccccc5)cc4CCC3C1CC(O)C2O (centres undefined),.,.,.,.,.,57%
CCc1nnc(NC(=O)CSc2nnc(-c3ccccc3NC(=O)c3ccccc3)o2)s1,>57,0%,9%,5%,>77,128%
O=C(COC(=O)CSc1nnc(-c2ccc(Cl)cc2)o1)NCc1ccc2c(c1)OCO2,>57,0%,4%,-1%,11*,14%
O[C@@H]([C@H](O)[C@@H](O)CBr)[C@@H](O)CBr,.,.,-3%,-1%,.,.
O=C(O)Cc1[nH]cnc1C(=O)O,.,-8%[9.17 µM],4%[11.4 µM],-2%[11.4 µM],.,.
CC(=O)c1c(C(C)=O)c(C)n(Cc2ccc3c(c2)OCO3)c1C,>57,-12%,13µM*,?,>77,11%
CCOC(=O)c1c(-c2ccc(C)o2)csc1NC(=O)CSc1nnnn1-c1ccccc1,>57,2%,?,?,>77,39%
CNCCCC12CCC(c3ccccc31)c1ccccc12,>26,8%,40µM*!,?,.,-10%
O=C(O)c1ccc(F)c(S(=O)(=O)Nc2cccc(F)c2)c1,.,.,-14%,-6%,.,.
CCCN(CCC)C(C(=O)Nc1cccc(OC)c1)c1ccccc1 (centres undefined),>57,-6%,25µM*,?,>77,-5%
